Cruzain inh Det: blocks cruzain activity in presence of Triton detergent | P25779 | purified cruzain, Z-FR-AMC fluorescence, 0.01% Triton | Potency, µM, most hits filed as inhibitors | 0.43% of 200,000 active; also: nearly all actives have a fitted effect of over 40% in size
Target sequence (P25779 123-467 limits assumed): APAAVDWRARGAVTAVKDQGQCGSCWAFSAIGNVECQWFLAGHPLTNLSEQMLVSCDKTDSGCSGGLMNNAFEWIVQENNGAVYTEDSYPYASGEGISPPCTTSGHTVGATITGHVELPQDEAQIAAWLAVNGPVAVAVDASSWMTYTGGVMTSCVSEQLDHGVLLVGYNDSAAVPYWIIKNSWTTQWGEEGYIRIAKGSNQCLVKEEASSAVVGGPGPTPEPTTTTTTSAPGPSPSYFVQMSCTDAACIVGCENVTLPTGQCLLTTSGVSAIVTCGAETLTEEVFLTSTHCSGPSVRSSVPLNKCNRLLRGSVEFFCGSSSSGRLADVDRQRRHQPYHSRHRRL
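Cruzain (1.5 nM) preincubated 15 min at RT with compound in 100 mM sodium acetate pH 5.5, 5 mM DTT, 0.01% Triton X-100. Reaction started with 2 uM Z-FR-AMC; AMC fluorescence (ex 360/em 450 nm) change over 60 s gave rate.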
Cruzain noTriton: blocks cruzain activity in detergent-free assay; P25779; purified cruzain, Z-FR-AMC fluorescence, no detergent; Potency, µM, hits mostly inhibitors; 2.3% of 200,000 active; AID 1476; also: nearly all actives have a fitted effect of over 40% in size
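Purified cruzain at 1.5 nM, pre-incubated 15 min with compound at room temperature in 100 mM sodium acetate pH 5.5, 5 mM DTT, 0.00005% Triton X-100. Reaction started with 2 uM Z-FR-AMC; AMC fluorescence increase over 60 s gives rate.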
Of the large screens only hits and unclear results are named; the others gave an inactive call. This is a sample that favours compounds with a hit; in the whole collection about 2.5% have one here. Calls follow the shape of the dose curve; as a rule, active = well fitted curve in the direction sought with a large enough effect; inconclusive = small, poorly fitted or top-dose-only effect, or another doubt; inactive = no such curve, though single readings can be large; an effect the other way counts as inactive or inconclusive.

CCOc1ccc(-c2nc(SCC(=O)Nc3ccc(C)c(C)c3)n3[nH]c(=O)cc3n2)cc1	none
C[C@H](NC(=O)OC(C)(C)C)c1nnc(SCc2ccc(Cl)cc2Cl)o1	none
Cc1cccc(NC(=O)Cn2c(=O)n(CCc3c[nH]c4ccccc34)c(=O)c3cccnc32)c1	Cruzain noTriton 25.1µM
Cc1ccsc1CCN1C(=O)N(c2ccc(F)cc2)C(=O)C1CC(=O)Nc1ccccc1 (stereo unspecified)	none
O=C(Nc1ccc(N2CCCC2)cc1)c1ccc([N+](=O)[O-])cc1Cl	Cruzain noTriton 10µM
N#C/C(=C\c1ccc(OC(=O)c2ccc(Br)s2)cc1)c1nc2ccccc2[nH]1	Cruzain noTriton 5.01µM
COc1cccc(/C=N/NC(=O)c2ccc(OCc3cccc(Br)c3)cc2)c1	Cruzain noTriton inconclusive
COc1ccc(NC(=O)C2CCN(S(=O)(=O)c3ccc4[nH]c5c(c4c3)CCCCC5)CC2)cc1	none
CC1(C)N=C(N)NC(Nc2ccc(Br)cc2)=N1	Cruzain inh Det 16µM, Cruzain noTriton 20µM
COCCNC(=O)CSc1nc(-c2ccccc2C)nc2c1c(=O)n(C)c(=O)n2C	none
COc1ccc(C2CC(=O)c3cc(-c4nc(-c5ccc(C)cc5)cs4)c(=O)[nH]c3C2)cc1 (stereo unspecified)	Cruzain noTriton inconclusive
Cc1cccc(N2CCN(C(=O)c3cc4ccc5cccnc5c4[nH]3)CC2C)c1 (stereo unspecified)	Cruzain noTriton 13µM
Cc1ccccc1NC(=O)c1c(C)oc2ccc(O)c(CN3CCCC(C)C3)c12 (stereo unspecified)	none
O=C(NN1C(=O)c2cc(Br)ccc2NC1c1ccccc1Cl)c1ccncc1 (stereo unspecified)	none
COc1cc(-c2cc(OC)c3c(C)oc(C)c3c(=O)c2)ccc1OC(=O)c1ccccc1Cl	none
COc1ccc(Nc2oc(-c3ccc(COc4ccc(OC)cc4)o3)nc2C#N)cc1	none
CC(/C=C1\SC(=O)N(CC(=O)Nc2ccc(O)cc2)C1=O)=C\c1ccccc1	none
O=C1OCCN1C(=O)[C@H]1[C@H](c2ccc(F)cc2)C(c2ccc(F)cc2)=NN1c1ccc(Br)cc1	Cruzain noTriton 25.1µM
CC(C)n1cc(/C=C2/SC(=O)N(CC(=O)Nc3ccc4c(c3)OCO4)C2=O)c2ccccc21	Cruzain noTriton 10µM
Cc1ccn2c(Nc3ccccc3)c(-c3c[nH]c4ccccc34)nc2c1	Cruzain noTriton 12.6µM
COc1cc(/C=N/NC(=S)Nc2cccc(S(=O)(=O)N(C)C)c2)ccc1O	none
COc1c(Cl)cc(C(=O)Nc2cccc(-c3nc4ccccc4[nH]3)c2)cc1Cl	Cruzain noTriton inconclusive
CC(C)[C@H](NC(=O)OCc1ccccc1)C(=O)NCc1ccccc1	none
O=C(Nc1ccccc1)N1CC[C@@]2(CCCN(C(=O)c3ccncc3)C2)C1	none
Cc1ccc(N2C(=O)CSC23C(=O)Nc2ccccc23)cc1F (stereo unspecified)	none
c1ccc(CCNc2nc3ccccc3n3nnnc23)cc1	Cruzain noTriton 13µM
CCOC(=O)C1(C)C=C(Nc2ccc(O)cc2)C(=O)N1c1ccc(O)cc1 (stereo unspecified)	none
CNC(=O)c1cc2c(=O)n3cccc(C)c3nc2n(C(C)C)c1=N	Cruzain inh Det 25µM, Cruzain noTriton inconclusive
COc1cc(SC#N)ccc1N=Cc1c(C)[nH]n(-c2cccc3ccccc23)c1=O	Cruzain noTriton 25.1µM
COc1ccc(/C=C/C(=O)Nc2ccc(-c3nnc4n3CCCCC4)cc2)c(OC)c1	Cruzain inh Det 14.1µM
CCCCC(CC)Cn1c(O)c(/C=C2\C=NN=C2c2ccccc2)sc1=S (stereo unspecified)	Cruzain noTriton 7.94µM
CCCN(CCC)S(=O)(=O)c1ccc(C(=O)Nc2nc3c(s2)CCc2ccccc2-3)cc1	Cruzain noTriton 7.94µM
Cc1ccc(OCC(=O)Nc2nnc(SCc3cc(=O)c4ccccc4[nH]3)s2)cc1	none
O=C(Cn1c(C(=O)N2CCN(C3CCCCC3)CC2)cc2sccc21)c1ccccc1	none
CC(=O)c1cccc(NC(=O)COc2ccccc2)c1	none
N#CC1=C(S)N=C(N)C(c2nc(-c3ccccc3)cs2)C12CCCCC2 (stereo unspecified)	none
CCOC(=O)c1c(C2COc3ccccc3O2)csc1NC(=O)c1ccccc1 (stereo unspecified)	Cruzain noTriton 25µM
COC(=O)c1sc2nc(SCc3ccccc3C)n(N)c(=O)c2c1C	Cruzain noTriton 31.6µM
Cc1ccc(C)c(CSc2nc3c([nH]c4ccccc43)c(=O)n2C)c1	none
Cn1c(C(=O)NCCN2CCN(c3ccccc3F)CC2)cc2c(=O)n(C)c3ccccc3c21	none
C/C(=N/NC(=O)CSCc1ccc(Cl)cc1)c1cccc(NC(=O)c2ccccc2)c1	Cruzain noTriton inconclusive
CCc1ccccc1NC(=O)Cn1nnc(C(=O)Nc2ccc(OC)c(OC)c2)c1N	none
CCOc1ccc(/C=N/NC(=S)Nc2c(C)cccc2C)cc1	none
O=S(=O)(c1ccc(Cl)cc1)N1CCN(c2nc(-c3cccs3)nc3ccccc23)CC1	Cruzain noTriton 10µM
Cc1ccc(C2c3c(-c4ccccc4O)n[nH]c3C(=O)N2CCc2ccccc2)cc1 (stereo unspecified)	Cruzain noTriton inconclusive
O=C(/C=C/Nc1ccccc1F)c1ccc(Br)cc1	Cruzain noTriton inconclusive
O=C(NCCCc1nc2ccccc2n1Cc1c(F)cccc1Cl)C1CCCCC1	none
O=C(c1ccc2c(c1)N(Cc1ccc(Cl)cc1)C(=O)c1ccccc1S2(=O)=O)N1CCC(Cc2ccccc2)CC1	Cruzain noTriton 12.6µM
CCc1cccc2sc(NC(=O)c3ccc(N4C(=O)CCC4=O)cc3)nc12	Cruzain noTriton 7.9µM
O=C(CSc1ncc2c(n1)-c1cc(Cl)ccc1N(Cc1ccccc1F)S2(=O)=O)Nc1cccc(C(F)(F)F)c1	Cruzain noTriton 15.8µM
CCOC(=O)C1=C(N)n2c(s/c(=C\c3cccnc3)c2=O)=C(C(=O)OCC)C1c1cccnc1 (stereo unspecified)	Cruzain noTriton inconclusive
CCOc1ccc(OCC)c(NC(=O)CC(C)n2nc(C)cc2C)c1 (stereo unspecified)	none
COc1ccc(C)cc1N(C)C(=O)c1sc2nc3n(c(=O)c2c1C)CCCCC3	none
CCOC(=O)c1cnn(-c2nc(C)nc3sc4c(c23)CCC4)c1N	Cruzain noTriton inconclusive
Cc1ccc(NC(=O)CSc2nc(-c3ccc(C(C)(C)C)cc3)nc3cc(=O)[nH]n23)cc1C	Cruzain noTriton 4µM
COc1ccccc1OCC(=O)Nc1nc(-c2ccc(Br)cc2)ns1	none
COc1ccc(-c2nnc(SCc3cc(=O)c4cc(C)cc(C)c4[nH]3)n2C)cc1	none
CC(=O)c1ccc(NC(=O)c2ccc(-c3nc(CSc4ccc(C)cc4)c(C)o3)cc2)cc1	Cruzain noTriton inconclusive
Cc1ccc(NC(=O)c2ccc(F)c(S(=O)(=O)NCCc3ccccc3)c2)cc1F	none
CCOc1ccc(Nc2nc3ccccc3n3nnnc23)cc1	none
O=C1CS(=O)(=O)C2(C(=O)Nc3ccccc32)N1c1cccc(Cl)c1 (stereo unspecified)	none
CSc1ccc(CCNC(=O)c2c(C)nn(-c3ccc(F)cc3)c2-n2cccc2)cc1	Cruzain noTriton inconclusive
CC(=O)c1ccc(N2CCN(S(=O)(=O)c3ccc4[nH]c5c(c4c3)CCCCC5)CC2)cc1	Cruzain noTriton 10µM
CCOC(=O)c1cc(-c2ccc(F)cc2)n(CC(=O)NC2CCCCC2)c1C	none
CCCCOC(=O)CSc1nnc(-c2ccccc2)o1	none
